Bioassay records (PubChem BioAssay)
TDP1 cell noCPT = qHTS for Inhibitors of human tyrosyl-DNA phosphodiesterase 1 (TDP1): qHTS in cells in absence of CPT. 15% of 420,000 active. DT40 Tdp1-/- hTDP1 cells, no CPT, ATP luminescence, 48 h. Potency, µM (doses to about 46.2 µM), hits mostly inhibitors. AID 686978, 2013; note: nearly all actives have a fitted effect of over 55% in size
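DT40 Tdp1-/-;hTDP1 cells, no CPT (DMSO vehicle only), 400 cells/well; compounds pin-transferred; ≥48 hr, 37 °C; CellTiter-Glo 30 min RT dark, luminescence read.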
HT1080 IDH1KD tx = toxicity to HT-1080 IDH1 knockdown cells (counter line); Potency, µM (top dose mostly 46.1 µM), most hits filed as cytotoxic; 2% of 360,000 active; HT-1080 IDH1 knockdown viability, ATP luminescence, 48 h
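Viability of IDH1-knockdown HT-1080 fibrosarcoma cells was assessed by CellTiter-Glo after 48 h at 37 °C with titrated compound; concentration-effect curves were classified by fit quality and response size.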
TDP1 cell CPT = growth inhibition of DT40 Tdp1-/-;hTDP1 cells with camptothecin (screen for TDP1 inhibitors); Potency, µM (top dose mostly 46.2 µM), actives largely listed as inhibitors; chicken DT40 Tdp1-/-;hTDP1 cells + 20 nM CPT, ATP luminescence, 48 h; 12% of 420,000 active; AID 686979; note: nearly all actives have a fitted effect of over 55% in size
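Cell growth measured by CellTiter-Glo luminescence after a minimum 48 h, 37 C compound exposure with 20 nM CPT in Tdp1-knockout DT40 cells stably expressing hTDP1, seeded 400/well; qHTS titration format.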
KB-V1 cytotox = kills drug-selected multidrug resistant KB-V1 cells | KB-V1 MDR cells viability, CellTiter-Glo, 72 h | Potency, µM (titrated, usually from 46.1 µM), hits mostly cytotoxic | AID 1347076 | 3.4% of 400,000 active; note: nearly all actives have a fitted effect of over 60% in size
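Drug-selected KB-V1 cells, grown in DMEM lacking phenol red with 10% FBS, receive compound titrations; after three days at 37 degrees C, surviving cell ATP is quantified by CellTiter-Glo luminescence and responses normalized and curve-fitted.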
KB-3-1 cytotox = kills parental KB-3-1 adenocarcinoma cells; KB-3-1 viability, CellTiter-Glo ATP luminescence, 72 h; Potency, µM (series often up to 46.1 µM), hits mostly cytotoxic; 1.4% of 400,000 active; AID 1347075; note: nearly all actives have a fitted effect of over 60% in size
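Cytotoxicity in the drug-sensitive parental line KB-3-1 was scored as loss of CellTiter-Glo luminescence following 72 h incubation with compound. Values come from curve fitting of normalized concentration-response data.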
HT1080-NT tox = kills 2HG-producing HT-1080-NT fibrosarcoma cells. 1.6% of 360,000 active. HT-1080-NT fibrosarcoma viability, CellTiter-Glo ATP luminescence, 48 h. AID 686970. Potency, µM (titrated, usually from 46.1 µM), most hits filed as cytotoxic;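 note: NT is the 2HG producing partner of a matched IDH1 knockdown line; nearly all actives have a fitted effect of over 55% in size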
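A 48-hour cytotoxicity screen used HT-1080-NT cells plated 2 hours before compound delivery. ATP-based CellTiter-Glo luminescence measured viability, normalized to DMSO and no-cell controls.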
Numbers stand for hits; - = inactive; ? = inconclusive; . = no result given; [ ] = remark or other dose. In the library only some 19% were active in any assay of this set; here they are far more common. Calls come from the whole dose curve; as a rule, active = well fitted curve in the direction sought with a large enough effect; inconclusive = small, poorly fitted or top-dose-only effect, or another doubt; inactive = no such curve, though single readings can be large; an effect the other way counts as inactive or inconclusive.

SMILES	TDP1 cell noCPT	HT1080 IDH1KD tx	TDP1 cell CPT	KB-V1 cytotox	KB-3-1 cytotox	HT1080-NT tox
CC(C)c1ccc(S(=O)(=O)N2CCN(C(=S)NCc3ccco3)CC2)cc1	?	-	15µM	?	-	-
CC(=O)/C=C/c1ccc2c(c1)S(=O)(=O)N(C1CCCC1)[C@H]2CC(C)=O	7.1µM	.	16µM	18µM	?	.
CC(C)N(C(=O)Cn1cc(SCC(=O)Nc2ccccc2F)c2ccccc21)C(C)C	13µM	.	?	.	.	.
CC1CCN(C(=O)CNC(=O)CNC(=O)Cc2ccccc2)CC1	-	-	-	.	.	-
COc1ccc(CN2C(=O)C(C)Nc3ncnc(N4CCN(c5ccccc5)CC4)c32)cc1 (stereo not given)	?	-	?	-	-	-
Cc1ccc(C(=O)CNc2ccc(C)cc2C)cc1	16µM	-	23µM	-	-	-
Cc1ccc(S(=O)(=O)N(C)C)cc1NC(=O)CN1C(=O)NC2(CCCc3ccccc32)C1=O (stereo not given)	-	-	-	?	-	-
Cc1cc(C)c2c(=O)cc(CSCC(=O)Nc3ccccc3Cl)[nH]c2c1	-	.	-	-	-	.
CN(C)CCCNC(=O)C[C@H]1C[C@H](C(=O)N2CCOCC2)[C@@]2(C)c3[nH]c4ccc(Cl)cc4c3CCN2C1=O	-	-	-	-	-	-
C#CCOCCOCCOCCNc1nc(N2CCN(C(=O)CCCCCCCCCCNC(=O)[C@@H](CCSC)n3cc(CCO)nn3)CC2)nc(N2CCN(C(=O)CCCCCCCCCCNC(=O)[C@@H]([C@H](C)O)n3cc(C)nn3)CC2)n1	9.2µM	-	6.51µM	-	-	-
CCN(CC(=O)Nc1ccc(C)c(S(=O)(=O)N2CCOCC2)c1)Cc1ccccc1	?	-	21µM	?	-	-
COc1ccc(S(=O)(=O)N2CCOCC2)cc1NC(=O)CN1CCCc2ccccc21	?	-	?	?	-	-
O=C1c2ccccc2C(=O)C1c1nccc2ccccc12	11.6µM	-	10.3µM	?	?	-
Cc1ccc(C)c(N(C)C(=O)c2coc(=O)c3ccccc23)c1	23.1µM	-	?	-	-	-
O=C(c1ccc(CS(=O)c2cccc(Cl)c2)o1)N1CCCCCC1 (stereo not given)	23µM	-	-	23µM	-	-
Cc1ccc(S(=O)(=O)NCc2ccco2)cc1C(N)=O	-	-	?	-	-	-
Cc1cccc(NC(=O)C(=O)NCC(c2cccnc2)N2CCOCC2)c1 (stereo not given)	-	.	-	-	-	.
CC1CCc2nn(CC(=O)NCc3ccc(F)cc3)cc2C1 (stereo not given)	?	-	?	-	-	-
Cn1cccc1/C=C1/SC(=O)N(CC(=O)N2CCCC2)C1=O	-	-	-	16µM	-	-
C=CCOc1ccc(/C=C/C(=O)OCC(=O)Nc2c(C)n(C)n(-c3ccccc3)c2=O)cc1	-	-	-	-	-	-
COc1ccccc1OC(C)C(=O)Nc1cccc(-c2nc3ccccc3s2)c1 (stereo not given)	12µM	.	21µM	-	-	.
CC(C)N(C(=O)Cn1cc(SCC(=O)Nc2ccccc2C(F)(F)F)c2ccccc21)C(C)C	-	.	-	.	.	.
CCOc1ccc2nc(NC(=O)COc3ccc(N(C)S(=O)(=O)c4ccc(C)cc4)cc3)sc2c1	?	-	-	-	-	-
Cc1sc2nc(SCC(=O)N(CCO)CCO)n(C3CCCCC3)c(=O)c2c1C	-	?	-	-	-	-
CCOC(=O)Cn1c(=O)oc2cc(S(=O)(=O)N3CCN(c4cc(C)ccc4C)CC3)ccc21	?	.	18.4µM	?	-	.
SMILES	TDP1 cell noCPT	HT1080 IDH1KD tx	TDP1 cell CPT	KB-V1 cytotox	KB-3-1 cytotox	HT1080-NT tox
Cc1cc(C)c2c(CN3CCN(C)CC3)cc(=O)oc2c1	-	-	-	?	-	-
CC1(N=Cc2cc(Cl)ccc2O)COP(=O)(NC2CCCC2)OC1 (stereo not given)	-	-	-	-	-	-
CS(=O)(=O)c1ccc(Cl)c(NC(=O)CN2CCN(S(=O)(=O)/C=C/c3ccccc3)CC2)c1	3.3µM	-	?	-	-	-
O=C(NNC(=O)C1CCCN(c2ncccn2)C1)c1ccncc1 (stereo not given)	-	-	-	-	-	-
CCOC(=O)c1cn(CC(=O)Nc2ccc(OC)cc2OC)nn1	-	-	-	-	-	-
CCC1Nc2ncnc(N3CCN(c4ccccc4)CC3)c2N(Cc2ccc(C)cc2)C1=O (stereo not given)	?	-	?	-	-	?
CC1=C(C(=O)OC(C)C)C(c2cn(-c3ccccc3)nc2-c2cccs2)NC(=O)N1 (stereo not given)	23µM	-	?	?	-	-
CC1(C)CC(=O)C(C2(O)C(=O)Nc3ccccc32)CO1 (stereo not given)	-	-	-	-	-	-
CCOc1ccc(-c2nc(CCl)cs2)cc1	?	-	10.3µM	-	-	-
C=CCC(CC(O)COCCC)C(=O)NNC(=S)Nc1ccccc1 (stereo not given)	2.31µM	-	4.61µM	?	-	-
COc1ccccc1N(C(=O)c1cncc(Br)c1)c1nc(-c2ccc(C)cc2)cs1	18.4µM	-	20.6µM	-	-	-
Cc1ccc2c(c1)N(CCC(=O)NCCCN1CCCC1)C(=O)C(C)O2 (stereo not given)	-	-	-	-	-	-
CC1CCC(NC(=O)CCS(=O)(=O)c2ccc3c(c2)NC(=O)C(C)S3)CC1 (stereo not given)	-	-	?	-	-	-
O=C(Nc1ccc2oc(-c3ccc(Cl)cc3)nc2c1)c1ccc2ccccc2c1	-	.	-	-	-	.
Cc1ccc(Cn2cc(CCC(=O)NC3CCC(C)CC3)c3ccccc32)cc1 (stereo not given)	13µM	.	?	.	.	.
CCOC(=O)c1cc([N+](=O)[O-])c([N+](=O)[O-])cc1NC(C)=O	0.92µM	?	?	-	?	7.31µM
Cc1ccc(C)c(N(C)C(=O)c2cc3c(s2)-c2ccccc2OC3)c1	.	.	.	?	-	.
O=[N+]([O-])c1ccc(-c2nc(NCc3cccnc3)c3ccccc3n2)cc1	-	-	-	-	-	-
CCN(CC)C(=S)Nc1ccc(Cl)c(Cl)c1	?	-	-	23µM	?	-
CCn1cc(/C=C(\NC(=O)c2ccccc2)C(=O)NCCCn2ccnc2)c2ccccc21	-	-	-	-	-	-
CC1CC(C)(C)CC2(C1)NC(=O)N(CC(=O)N1CCN(S(=O)(=O)c3ccc(F)c(F)c3F)CC1)C2=O (stereo not given)	?	-	?	-	-	-[9.24 µM]
